This passage reports outcome and AC50 results from PubChem BioAssay (EPA / NIEHS).

In general, AC50 refers to the concentration giving half of the maximal activity seen.

Details in all cases: mRNA level, 48 h; actives raise or lower the signal
Read-out in test [1]: Cyclin D2 (CCND2), CCND2 (gene 894)
Kind of test: LTEA_HepaRG_CCND2: Life Technologies and Expression Analysis (LTEA) Assay for Cyclin D2 (CCND2) using HepaRG (AID 2283449).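 Further: CCND2 transcript measured by TaqMan qRT-PCR and normalised to three housekeeping genes.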 Put shortly: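 In this HepaRG study, an eight-point concentration series (max 100 uM, 0.5% DMSO) is applied for 48 h. CCND2 mRNA change is derived by qRT-PCR normalised to ACTB, GAPDH and POLR2A.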

Read-out in test [2]: Cyclin Dependent Kinase Inhibitor 1A (CDKN1A), CDKN1A (gene 1026)
Kind of test: LTEA_HepaRG_CDKN1A: Life Technologies and Expression Analysis (LTEA) Assay for Cyclin Dependent Kinase Inhibitor 1A (CDKN1A) using HepaRG (AID 2283450). The gist of the method: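 Read-out is CDKN1A mRNA by TaqMan qRT-PCR, normalized to three housekeeping genes and fitted in both directions against the DMSO baseline. Human HepaRG cells were treated 48 h with test chemicals up to 100 uM in half-log steps, 0.5% DMSO.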

Read-out in test [3]: Cyclin D1 (CCND1), CCND1 (gene 595)
In words: LTEA_HepaRG_CCND1: Life Technologies and Expression Analysis (LTEA) Assay for Cyclin D1 (CCND1) using HepaRG (AID 2283451). Put shortly: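 HepaRG plated 48 h, medium switched to serum-free induction medium, chemicals added in duplicate (top 100 uM, half-log steps, 0.5% DMSO) for 48 h, cells lysed, RNA measured by TaqMan qRT-PCR.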

Read-out in test [4]: catalase (CAT), CAT (gene 847)
Kind of test: LTEA_HepaRG_CAT: Life Technologies and Expression Analysis (LTEA) Assay for catalase (CAT) using HepaRG (AID 2283452). The gist of the method:
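Differentiated HepaRG cells in serum-free induction medium were dosed 48 h in duplicate, eight half-log concentrations from 100 uM in 0.5% DMSO. Transcript measured by TaqMan qRT-PCR, normalised to ACTB/GAPDH/POLR2A, fitted bidirectionally against DMSO.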

Read-out in test [5]: flavin-containing dimethylaniline monooxygenases 3 (FMO3), FMO3 (gene 2328)
Kind of test: LTEA_HepaRG_FMO3: Life Technologies and Expression Analysis (LTEA) Assay for flavin-containing dimethylaniline monooxygenases 3 (FMO3) using HepaRG (AID 2283453). The gist of the method: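 FMO3 transcript quantified by TaqMan qRT-PCR against three housekeeping genes after 48 h chemical exposure of HepaRG cells. Eight-point half-log series, top 100 uM, 0.5% DMSO vehicle; phenobarbital 1mM induction control; up- or down-regulation fitted.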

Read-out in test [6]: Cytochrome P450 (CYP1A1), CYP1A1 (gene 1543)
In words: LTEA_HepaRG_CYP1A1: Life Technologies and Expression Analysis (LTEA) Assay for Cytochrome P450 (CYP1A1) using HepaRG (AID 2283454). The gist of the method: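 HepaRG, 48 h post-plating switched to serum-free induction medium; 8-pt conc-response (top 100 uM, half-log, 0.5% DMSO), duplicates, 48 h. Lysis in RLT, TaqMan qRT-PCR for CYP1A1; gain or loss vs DMSO.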

Read-out in test [7]: Forkhead box O1 (FOXO1), FOXO1 (gene 2308)
In words: LTEA_HepaRG_FOXO1: Life Technologies and Expression Analysis (LTEA) Assay for Forkhead box O1 (FOXO1) using HepaRG (AID 2283456). The gist of the method:
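Using one lot of HepaRG hepatic cells kept in 0.5% DMSO, the team applied test chemicals in duplicate, half-log dilutions from 100 uM, for 48 h. Expression, normalised to ACTB/GAPDH/POLR2A, was compared with vehicle in either direction.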

Read-out in test [8]: Forkhead box O3 (FOXO3), FOXO3 (gene 2309)
Kind of test: LTEA_HepaRG_FOXO3: Life Technologies and Expression Analysis (LTEA) Assay for Forkhead box O3 (FOXO3) using HepaRG (AID 2283459). Put shortly:
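Gene-expression endpoint: FOXO3 transcript level by qRT-PCR in HepaRG cultures treated 48 h with chemicals up to 100 uM (half-log, 0.5% DMSO vehicle).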

Read-out in test [9]: ABC Transporter (ABCB1), ABCB1 (gene 5243)
Kind of test: LTEA_HepaRG_ABCB1: Life Technologies and Expression Analysis (LTEA) Assay for ABC Transporter (ABCB1) using HepaRG (AID 2283460). The gist of the method: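 Human liver HepaRG line treated 48 h with up to 100 uM compound (eight half-log points, 0.5% DMSO); ABCB1 mRNA change fitted bidirectionally against DMSO controls.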

Read-out in test [10]: growth arrest and DNA damage 45 (GADD45B), GADD45B (gene 4616)
In words: LTEA_HepaRG_GADD45B: Life Technologies and Expression Analysis (LTEA) Assay for growth arrest and DNA damage 45 (GADD45B) using HepaRG (AID 2283461). The gist of the method:
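HepaRG, ~100,000 cells/well, 48 h plating; serum-free induction medium; cpd 100 uM top, half-log x8, 0.5% DMSO, duplicate, 48 h; lysis in RLT, RNA isolation, qRT-PCR; norm ACTB/GAPDH/POLR2A; bidirectional fit vs DMSO.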

Read-out in test [11]: ABC Transporter (ABCC3), ABCC3 (gene 8714)
Kind of test: LTEA_HepaRG_ABCC3: Life Technologies and Expression Analysis (LTEA) Assay for ABC Transporter (ABCC3) using HepaRG (AID 2283462). The gist of the method:
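Human HepaRG, 48 h dosing, 8-pt half-log series from 100 uM, 0.5% DMSO vehicle, duplicates. ABCC3 mRNA by TaqMan qRT-PCR, housekeeping-normalized; bidirectional curve fit vs DMSO.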

Read-out in test [12]: ABC Transporter (ABCB11), ABCB11 (gene 8647)
In words: LTEA_HepaRG_ABCB11: Life Technologies and Expression Analysis (LTEA) Assay for ABC Transporter (ABCB11) using HepaRG (AID 2283463). Put shortly: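 Using HepaRG cultures held in 0.5% DMSO, chemicals were tested at half-log dilutions from 100 uM for 48 h. Induction or suppression of ABCB11 mRNA, normalized to ACTB, GAPDH and POLR2A, was fitted bidirectionally against vehicle.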

Read-out in test [13]: ABC Transporter (ABCC2), ABCC2 (gene 1244)
Kind of test: LTEA_HepaRG_ABCC2: Life Technologies and Expression Analysis (LTEA) Assay for ABC Transporter (ABCC2) using HepaRG (AID 2283464). The gist of the method:
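HepaRG, 48 h post-plating; serum-free induction medium; cpd 8-pt, 100 uM top, half-log, 0.5% DMSO, duplicate, 48 h. Readout: ABCC2 mRNA by qRT-PCR, norm. ACTB/GAPDH/POLR2A. Bidirectional fit vs DMSO baseline.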

Read-out in test [14]: Broad substrate specificity ATP-binding cassette transporter ABCG2 (Homo sapiens) (UniProt Q9UNQ0)
In words: LTEA_HepaRG_ABCG2: Life Technologies and Expression Analysis (LTEA) Assay for ABC Transporter (ABCG2) using HepaRG (AID 2283465). The gist of the method:
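Gene expression of ABCG2 in HepaRG liver cells is quantified by qRT-PCR following 48 h exposure across an eight-point series topping at 100 uM. Values come from bidirectional fitting relative to DMSO vehicle.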

Read-out in test [15]: ATP-citrate lyase (ACLY), ACLY (gene 47)
In words: LTEA_HepaRG_ACLY: Life Technologies and Expression Analysis (LTEA) Assay for ATP-citrate lyase (ACLY) using HepaRG (AID 2283466). Put shortly: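 ACLY expression changes in human HepaRG liver cells are quantified by qRT-PCR after 48 h exposure to test chemicals (maximum 100 uM, half-log steps). Values are fitted in both directions relative to 0.5% DMSO vehicle.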

Read-out in test [16]: Peroxisomal acyl-coenzyme A oxidase 1 (ACOX1) gene, ACOX1 (gene 51)
In words: LTEA_HepaRG_ACOX1: Life Technologies and Expression Analysis (LTEA) Assay for Peroxisomal acyl-coenzyme A oxidase 1 (ACOX1) gene using HepaRG (AID 2283467). The gist of the method: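 Human HepaRG hepatic cultures, 48 h treatment with test chemicals up to 100 uM. ACOX1 expression read by qRT-PCR relative to 0.5% DMSO vehicle.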

Read-out in test [17]: Alkaline Phosphatase, Placental (ALPP) gene, ALPP (gene 250)
In words: LTEA_HepaRG_ALPP: Life Technologies and Expression Analysis (LTEA) Assay for Alkaline Phosphatase, Placental (ALPP) gene using HepaRG (AID 2283468). Put shortly: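 HepaRG, 48 h plating then 48 h dosing, serum-free induction medium, 0.5% DMSO. 8 conc, half-log, max 100 uM, duplicates. Endpoint: ALPP transcript by qRT-PCR, housekeeping-normalized; gain or loss fitted vs DMSO.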

Read-out in test [18]: CFLAR gene, CFLAR (gene 8837)
Kind of test: LTEA_HepaRG_CFLAR: Life Technologies and Expression Analysis (LTEA) Assay for CFLAR gene using HepaRG (AID 2283455). The gist of the method:
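Gain- or loss-of-signal changes in CFLAR transcript were fitted bidirectionally relative to 0.5% DMSO. Cells (HepaRG, duplicate wells) were dosed for 48 h across eight half-log concentrations topping at 100 uM; quantitation by TaqMan qRT-PCR.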

Each structure is given as a SMILES string. Activity calls are given as the source filed them. How the source made its calls: active means hit-call score of the fitted dose curve at least 0.9, where 1 is the maximum; inactive means score below 0.9.

Chain of Broad substrate specificity ATP-binding cassette transporter ABCG2 (Homo sapiens) (Q9UNQ0 whole entry, looked up): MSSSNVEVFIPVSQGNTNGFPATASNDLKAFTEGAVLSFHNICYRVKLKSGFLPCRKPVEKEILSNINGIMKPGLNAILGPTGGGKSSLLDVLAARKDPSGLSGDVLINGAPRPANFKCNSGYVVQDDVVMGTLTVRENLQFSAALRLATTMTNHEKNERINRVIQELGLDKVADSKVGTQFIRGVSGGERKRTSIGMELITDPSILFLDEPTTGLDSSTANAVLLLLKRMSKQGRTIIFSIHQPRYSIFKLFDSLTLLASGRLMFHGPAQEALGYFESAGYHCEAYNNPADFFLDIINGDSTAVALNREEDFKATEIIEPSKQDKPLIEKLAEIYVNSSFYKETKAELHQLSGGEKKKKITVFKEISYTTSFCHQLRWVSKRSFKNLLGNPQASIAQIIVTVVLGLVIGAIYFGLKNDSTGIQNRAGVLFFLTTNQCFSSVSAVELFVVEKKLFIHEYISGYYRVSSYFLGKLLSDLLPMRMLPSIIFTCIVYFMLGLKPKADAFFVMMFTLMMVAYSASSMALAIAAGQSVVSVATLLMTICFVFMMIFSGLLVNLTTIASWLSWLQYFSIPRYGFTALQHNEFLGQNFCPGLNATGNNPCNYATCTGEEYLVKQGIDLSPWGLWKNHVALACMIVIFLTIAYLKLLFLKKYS

As to `Nc1ccc(S(=O)(=O)c2ccc(N)cc2)cc1`, the molecule was classed as inactive in test [1], in test [2], in test [3], in [4], in test [5] and in test [6]. Moreover, the result in test [7], in test [8], in test [9], in test [10], in test [11] and in [12] was inactive. Besides, the molecule was classed as inactive in test [13], in test [14], in [15], in test [16] and in test [17].
`CC(=O)Oc1ccccc1C(=O)O`: the molecule was classed as inactive in test [1], in [2], in [3], in test [4], in test [5] and in test [7]. The call in test [8], in test [10], in [11], in test [12], in [13] and in test [14] was inactive. Besides, the outcome in [15], in [16] and in test [17] was inactive. The half-maximal activity concentration (AC50) in test [6] was 50 µM (active).
On to `Cc1c(C(=O)O)c(O)cc2c1C(=O)c1c(O)c([C@@H]3O[C@H](CO)[C@@H](O)[C@H](O)[C@H]3O)c(O)c(O)c1C2=O`, for which the molecule was classed as inactive in [1], in [2], in [3], in [4], in [5] and in test [6]. The molecule was classed as inactive in test [7], in [8], in test [10], in test [11], in test [12] and in [13]. Besides, the result in [14], in test [15], in test [16] and in test [17] was inactive.
`C1CCC(SSC2CCCCC2)CC1`: the outcome in test [2], in test [3], in [4], in test [5], in [18] and in test [7] was inactive. The outcome in [8], in [10], in test [11], in test [12], in test [13] and in [14] was inactive. Besides, the call in test [15], in test [16] and in test [17] was inactive. Moreover, the AC50 in [6] is 50 µM (active).
